Out of some 330,000 compounds screened, about 590 (0.18%) were called active.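 Rule for the calls: active = superoxide response under a set limit, about three screen SD below normal (cut at about 65% in these data); inactive = the rest.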 What follows is part of a selection rich in actives, with near analogues and random picks from the rest.
Test: yeast aging ROS inhibitors as calorie-restriction mimetics – HTS, primary screen (AID 2690);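 note: yeast aged for seven days with compound at 30 °C before DHE staining; 100% = average MFI of all compound-treated wells on the plate with controls excluded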
Conditions: S. cerevisiae aged cells, superoxide DHE fluorescence; at 10 µM; stronger effect = lower value

Superoxide response (% of plate mean), active:
COc1cccc(NC(=O)NCCN2CCCCC2)c1 34.4%
Cc1ccc(-c2nc(CSCC(=O)NC3CCN(Cc4ccccc4)CC3)c(C)o2)cc1 58.7%
CN1CCN(c2cc3c(cc2F)c(=O)c(C(=O)O)cn3CCF)CC1 60.4%
CC(=O)NC1=NN(C(C)=O)C(C)(CCS(=O)(=O)c2ccc(Cl)c(Cl)c2)S1 (configuration not stated) 63.7%
Cc1ccc(-c2nc(CS(=O)CC(=O)N3CCN(c4ncccn4)CC3)c(C)o2)cc1 (configuration not stated) 63.9%
NC(=S)Nc1c(Cl)cccc1Cl 46.6%
Nc1nnn(CC(=O)N/N=C/c2ccccc2)n1 65%
Cc1cc2oc(C(=O)Nc3c(C)n(C)n(-c4ccccc4)c3=O)c(C)c2cc1Cl 43%
CSc1sc(C(=O)NNC(=O)c2ccc(Cl)cc2)c2c1C=CCC2 61.9%
Cc1ccccc1NC(=O)NCC1CCN(Cc2cccc(Cl)c2)CC1 36.3%
COc1ccc(C2=NN(c3nc4ccccc4s3)C(=O)C2)cc1 51%

Superoxide response (% of plate mean), inactive:
O=S(=O)(N1CCOCC1)N1CCN(c2ccccc2F)CC1 90.5%
CCOc1ccccc1NC(=O)C1CCCN(C(=O)Nc2ccccc2)C1 (configuration not stated) 92.4%
CC(=O)NC1=NN(C(C)=O)C(C)(c2ccc(C)cc2)S1 (configuration not stated) 108%
COc1ccc(Nc2nc(NCc3ccco3)nc(N/N=C/c3ccccc3Cl)n2)cc1 99.5%
CCOc1ccc(N2CC(C(=O)N/N=C/c3sccc3C)CC2=O)cc1 (configuration not stated) 100%
Cc1cc2oc(=O)cc(-c3ccccc3)c2c(C)c1-c1ccc(OC(F)(F)F)cc1 94.1%
COc1cc(CO)ccc1OCC(=O)Nc1cccc2ccccc12 99.9%
O=C(NC1CCCC1)C1CC(=O)N(c2ccc(F)cc2)C1 (configuration not stated) 96.9%
COc1ccc(-c2nc(CS(=O)CC(=O)N3CCc4ccccc4C3)c(C)o2)cc1 (configuration not stated) 92.3%
O=C1CCCCC1C(=O)c1ccccc1 (configuration not stated) 88.5%
Cc1ccc(NC(=O)CSCC(=O)N2CCOCC2)cc1 98.5%
CCCC(C(=O)NCc1ccco1)N(C(=O)CNS(=O)(=O)c1ccccc1)C1CCCC1 (configuration not stated) 101%
Cc1cc(F)ccc1S(=O)(=O)Nc1ncnc2scc(-c3ccc(F)cc3)c12 103%
Cc1ccc(S(=O)(=O)N(CC(=O)NCc2ccco2)c2ccccc2C)cc1 111%
CCc1ccccc1N(CC(=O)NCC1CCCO1)C(=O)CCC(=O)Nc1nccs1 (configuration not stated) 88%
CN=C(Nc1cccc(S(=O)(=O)N2CCOCC2)c1)c1ccccc1 96.6%
COc1cc(NS(=O)(=O)c2ccc(NC(=O)CN3C(=O)c4ccccc4C3=O)cc2)ncn1 87.5%
CC(C)=NN1C(=O)c2ccccc2NC1(C)C 102%
Cc1c(NC(=O)c2coc(=O)c(Br)c2)c(=O)n(-c2ccccc2)n1C 96.5%
O=C(Nc1ccc(Br)cn1)c1ccc([N+](=O)[O-])o1 118%
COc1ccc(/C=C(/CC(=O)Nc2ccc(C)cc2)c2nc3ccccc3s2)cc1 97.7%
CC(=O)C[C@H](O)CC(=O)[C@@H]1OC(=O)[C@@H](C)C/C=C\Cc2ccccc21 89.8%
COc1cccc(NC(=S)NCCCN2CCOCC2)c1 96.1%
Cc1ccc(S(=O)(=O)NCCC(=O)NC2CCN(Cc3ccccc3)CC2)cc1 93%
COc1ccc([N+](=O)[O-])cc1-c1nc2ccccc2nc1-c1ccccc1 99.1%
Cc1ccc(C(=O)O)cc1-c1ccc(/C=C2\SC(=O)N(CC(=O)Nc3ccc4c(c3)OCO4)C2=O)o1 114%
CN(C)C(=O)c1coc2nc3ccccc3nc12 90.3%
CC1(C(=O)NCCc2c[nH]c3ccccc23)C=CC2(CCCCC2)N1C(=O)c1ccccc1 (configuration not stated) 93.9%
Cc1ccccc1N1CCN(C2CCCN(C(=O)c3cn4c(C)cccc4n3)C2)CC1 (configuration not stated) 98.9%
Cc1nn(CC(=O)Nc2ccc3c(c2)nc(CN2CCCCC2)n3C)c(=O)c2ccccc12 94.1%
Cc1cccc(OCC(=O)OCC(=O)Nc2ccc(Cl)cn2)c1 99.9%
CN(C)c1ccc(/C=N/NC(=O)C(O)c2ccc(Br)cc2)cc1 (configuration not stated) 110%
COc1ccc(CCNC(=O)Cc2ccc(C)cc2)cc1OC 102%
O=C(Nc1ccncc1)c1ccc([N+](=O)[O-])cc1Cl 103%
CCN(CC)N=Nc1cccc(NC(C)=O)c1 96.8%
CSCCC(NS(=O)(=O)c1ccccc1F)C(=O)N1CC=C(c2ccccc2)CC1 (configuration not stated) 105%
Cc1c(NC(=O)CN(C)CC(=O)Nc2ccc(F)c(F)c2F)c(=O)n(-c2ccccc2)n1C 91.2%
COc1ccc(-n2nnnc2-c2nc3ccccc3s2)cc1 88.6%
CCC(C(=O)OCC(=O)Nc1c(Cl)cc(Cl)cc1Cl)c1ccccc1 (configuration not stated) 101%
O=C(COc1ccc([N+](=O)[O-])cc1Cl)Nc1ccc2[nH]c(=O)[nH]c2c1 111%
O=C(NC1CCN(Cc2ccccc2)CC1)c1ccc(Oc2cc(Cl)cc(Cl)c2)o1 87.6%
O=C(O)C1CCN(S(=O)(=O)N2CCOCC2)CC1 126%
CCOc1ccccc1NC(=O)C12CC3CC(C1)CC(c1ccc(C)cc1)(C3)C2 95.5%
O=[N+]([O-])c1ccc2nc(-c3ccccn3)[nH]c2c1 98.5%
COC(=O)c1ccc(NC(=O)CSc2nncc3ccc(OC)c(OC)c23)cc1 119%
COCCN(C(=O)CCC(=O)Nc1nccs1)C(C(=O)NC(C)(C)C)c1ccc(Cl)cc1 (configuration not stated) 87.1%
COC(=O)c1ccc(S(=O)(=O)c2ccc(C(=O)OC)s2)s1 101%
O=S(=O)(NCCCCCCNS(=O)(=O)c1c(F)cccc1F)c1ccc2c(c1)OCCO2 104%
CN(C)C1=NC[C@H](Cc2ccccc2)N1CCc1ccc(F)cc1 98.7%
Clc1nc(NC2CCCC2)nc(N2CCOCC2)n1 104%
CCCCc1cc(=O)oc2c(C)c(OCC(=O)N3CCC(C(N)=O)CC3)ccc12 81.2%
CCOC(=O)c1c(C)nn(-c2ncccc2NC(=O)CCC(=O)O)c1C 122%
C/C(N)=C(/C#N)C(=O)COC(=O)C1=NN(c2ccccc2)C(=O)CC1 82.1%
CN(C)c1ccc(C=NCCc2ccc(S(N)(=O)=O)cc2)cc1 82.2%
C[n+]1cc(-c2ccccc2)oc1-c1ccccc1 96.2%
OCCC1CN(Cc2cnc(-c3ccccc3)s2)CCN1CCc1ccccc1 (configuration not stated) 88.7%
Cc1ccc(-n2cnc3ncnc(-c4ccccc4)c32)cc1 108%
Cc1ccc2c(cnn2C(=O)CCC(=O)NC2CCCC2)c1 96.7%
CCCCNC(=O)C1CCCN(S(=O)(=O)c2ccc(S(=O)(=O)NCC(C)C)cc2)C1 (configuration not stated) 102%
CCNC(=S)Nc1cccc(Cl)c1C 97.2%
O=C(NNC(=O)C1C2CCC(C2)C1C(=O)O)c1ccc(Cl)cc1 (configuration not stated) 97.2%
Cc1ccc(N2CCN(S(=O)(=O)c3ccc(F)cc3)CC2)c(C)c1 106%
CC(C)(C)C(=O)NC1CC2CCCC(C1)N2C(=O)Nc1ccccc1F (configuration not stated) 103%
COc1cc(-c2c(-c3ccc4c(c3)OCO4)noc2C)ccc1F 94.1%
Cc1cc2ncn(CCCCOc3ccccc3)c2cc1C 80.1%
Cc1c(NC(=O)CSCc2ccccc2)cccc1C(=O)O 116%

Source: PubChem BioAssay AID2690 (NMMLSC, 2010)
